BAZ2B inh – blocks human BAZ2B. AlphaScreen BAZ2B-H3K14Ac peptide displacement. 360,000 compounds, 4.4% hits. Potency, µM (doses to about 114 µM), without a hit: at the highest dose activity change, negative = inhibition, usual class: inhibitors; further: on the % scale 0 is the no-effect control and ±100 the full control effect; nearly all actives have a fitted effect of over 60% in size
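BAZ2B (50 nM) with biotin-H3(5-23)K14Ac peptide (50 nM) in PBS pH 7.4, 0.01% Tween-20, preformed 30 min, then compound 30 min at room temperature; top concentration 110uM. AlphaScreen streptavidin donor/nickel chelate acceptor beads (10 ug/mL final), 20 min dark, signal read.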
PLK1 PBD inh – blocks phosphopeptide binding to human PLK1 polo-box domain. Potency, µM, for inactives: max response, negative = inhibition, most hits filed as inhibitors. P53350. 360,000 compounds, 2.8% hits. AID 720504. Plk1 PBD binding of FITC phosphopeptide, fluorescence polarization; further: series mostly up to about 57 µM; on the % scale 0 is the no-effect control and ±100 the full control effect; nearly all actives have a fitted effect of over 65% in size
HP1b chromo inh – inhibitors of HP1-beta chromodomain binding to methylated histone tails. Potency, µM (top dose mostly 114 µM), without a hit: top-dose activity change, negative = inhibition, actives largely listed as inhibitors. AlphaScreen HP1-beta / biotin-H3K9me3 peptide binding. 390,000 compounds, 0.56% hits. AID 540317. P83916; further: nearly all actives have a fitted effect of over 70% in size
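Compound inhibition of the preformed complex between 50 nM HP1-beta and 50 nM biotinylated H3K9me3 peptide was read by AlphaScreen. Buffer was PBS pH 7.4 with 0.01% Tween-20. Incubations ran 30 min at room temperature, with 10 ug/mL donor/acceptor beads.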
G9a inh – inhibitors of human histone lysine methyltransferase G9a; Q96KQ7; G9a H3K9 monomethylation, AlphaScreen, 2 h; Potency, µM (titrated, usually from 102 µM), inactives show at the top dose activity, negative = inhibition, usual class: inhibitors; 350,000 compounds, 8.8% hits; AID 504332; further: on the % scale 0 is the no-effect control and ±100 the full control effect; nearly all actives have a fitted effect of over 75% in size
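Enzyme 20 nM + cpd, 15 min RT; add b-H3K9 pep 500 nM / SAM 20 uM; 2 h RT; anti-H3K9me1 Ab 0.5 ug/mL + SA donor / anti-rabbit acceptor beads 20 ug/mL each, 10 min; AlphaScreen read.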
JMJD2A Tudor – blocks the human JMJD2A Tudor domain | 390,000 compounds, 4.4% hits | O75164 | Potency, µM (titrated, usually from 114 µM), for the others: top-dose activity change, negative = inhibition, hits mostly inhibitors | AlphaScreen JMJD2A-Tudor / H3K4me3 peptide binding; further: on the % scale 0 is the no-effect control and ±100 the full control effect; nearly all actives have a fitted effect of over 50% in size
Sfp PPTase inh – Sfp phosphopantetheinyl transferase inhibition | AID 1490 | Q9F4F7 | Potency, µM, without a hit: largest response in the series, negative = inhibition, hits mostly inhibitors | Biochemical Sfp PPTase activity, qHTS | 310,000 compounds, 3.5% hits;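 further: the enzyme is Sfp with the accession as filed and its product quenches rhodamine fluorescence; 0% = enzyme reaction without inhibitor and -100% = no enzyme wells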
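After 15 min at room temperature with compound, 15 nM Sfp received 5 uM rhodamine-CoA plus 12.5 uM BHQ-2-ybbR (50 mM Hepes pH 7.6, 10 mM MgCl2). Rate came from the fluorescence difference over 30 min, ex 525/em 598 nm.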
* marks the source's active call; other numbers are inactive results; ? = inconclusive; / = not tested or not shown; ! = not confirmed by another sample; [ ] = another dose, or the depositor's remark. Hits are enriched below; roughly 12% of the tested compounds scored in any of these assays. The call rests on the fitted dose curve; in most records, active means well fitted curve in the direction sought with a large enough effect; inconclusive means small, poorly fitted or top-dose-only effect, or another doubt; inactive means no such curve, though single readings can be large; an effect the other way counts as inactive or inconclusive. Potency means the concentration at half of the fitted maximal effect.

SMILES	BAZ2B inh	PLK1 PBD inh	HP1b chromo inh	G9a inh	JMJD2A Tudor	Sfp PPTase inh
COc1ccc(Cc2nnc(NN)[nH]c2=O)cc1OC	3.98µM*	2.8%	37.2%	4.0%	2.51µM*	44.7µM*
CN1CCN(NC(=O)CN2C(=O)/C(=C/c3c(Cl)cccc3Cl)SC2=S)CC1	?	-25.2%	19.9%	56.2µM*	?	-18.3%
CC(=O)Nc1ccc(S(=O)(=O)NN=Cc2ccc(Cl)c(Cl)c2)cc1	/	-23.5%	-7.4%	/	-31.5%	/
CCOc1ccccc1CNC(=O)c1ccc2nc(CCc3ccccc3)oc2c1	-0.7%	/	24.8%[57 µM]	17.1%[59 µM]	-15.7%	/
CNC(=S)Nc1cccc(C(=O)O)c1	-21.6%	-6.0%	62.2%	17.8%[12.7 µM]	-6.7%	56.2µM*
CC1CCc2c(C(=O)Nc3ccc(N4CCOCC4)cc3)csc2C1 (stereo unspecified)	-1.4%	?	3.0%	?	-12.7%	14.5%
O=C(NCc1cccs1)Nc1ccc2c(c1)OCO2	0.9%	-1.1%	27.8%	?	-21.6%	4.9%
COc1ccc(/C=C/C(=O)c2ccc(Cl)cc2)c(OC)c1	27.8%	-1.3%	83.4%	59.9%	11.1%	-16.2%
CCSc1ncc(Cl)c(C(=O)N(Cc2ccc(N(C)C)cc2)C2CCS(=O)(=O)C2)n1 (stereo unspecified)	?	-12.6%	-19.5%	?	?	2.0%
CCc1cc(-c2nnn(-c3cc(C(C)C)ccc3C)c2CC)ccc1-c1cn(CCc2c[nH]c3ccccc23)nn1	/	4.0%	/	/	/	/
CCCN(CCC)C1=N/C(=C\c2ccco2)C(=O)N1c1ccccc1	50.1µM*	-12.5%	0.9%	?	-22.9%	35.5µM*
O=C(O)CCCC(=O)Nc1nc2n(n1)C(c1ccc(F)cc1)CC(c1ccc(Cl)cc1)N2 (stereo unspecified)	50.1µM*	-6.7%	37.1%	-43.7%[12.7 µM]	?	-4.0%
O=C(O)CNC(=O)c1ccc(Sc2ccccc2)c([N+](=O)[O-])c1	-16.0%	-16.3%	12.1%	5.1%	-16.2%	18.2%
O=[N+]([O-])c1ccc(-c2csc(Nc3ccccc3)[n+]2Cc2ccccc2)cc1	39.8µM*	2.7%	15.8µM*	?	17.8µM*	-9.8%
CC(=O)NC1=NC(=O)/C(=C/c2cc(C)n(-c3ccc(NC(C)=O)cc3)c2C)S1	?	17.7%	43.1%	?	-7.6%	44.7µM*
CC1=C(C#N)C(c2cn(-c3ccccc3)nc2-c2cccs2)C(C#N)=C(C)N1	20.4%	-8.0%	14.7%	1.7%[59 µM]	-8.9%	-3.9%
O=C1CSC(=S)N1/N=C/C=C/c1ccccc1	?	?	?	39.8µM*	?	-7.6%
O=C1CSCc2nc3ccccc3n21	/	5.5%	14.9%	/	20µM*	/
CSc1ncc(Cl)c(C(=O)Nc2nnc(SC/C=C/c3ccccc3)s2)n1	20.5%	?	-11.0%	?	-32.5%	1.2%
Nc1scc2c(C(=O)N/N=C/c3ccc(Cl)cc3)nn(-c3ccccc3)c(=O)c12	?	?	-23.5%	?	44.7µM*	14.1µM*
CCCCNC(=O)NNc1nc(Cl)cc(C)c1C#N	-4.9%	3.6%	36.1%	31.6µM*	6.8%	-26.8%
CCc1ccc2[nH]c(C(=O)Nc3ccc(F)cc3Br)cc2c1	-18.4%	-5.5%	8.9%	44.7µM*	-27.2%	56.2µM*
O=C(CC(Nc1cccc(Cl)c1Cl)C(=O)OCC(=O)c1cccs1)c1ccccc1 (stereo unspecified)	6.7%	-2.6%	31.2%	14.4%[59 µM]	-9.0%	56.2µM*
Cc1ccc(NC(=O)CN2C(=O)S/C(=C/c3ccc(-c4cc(C(=O)O)ccc4C)o3)C2=O)cc1C	11.2µM*	?	-67.8%	3.55µM*	11.2µM*	56.2µM*
O=C(c1cccc(Cl)c1)N1CCN(Cc2c[nH]c3ccccc23)CC1	4.3%	-5.1%	0.2%	7.2%	3.55µM*	15.4%
SMILES	BAZ2B inh	PLK1 PBD inh	HP1b chromo inh	G9a inh	JMJD2A Tudor	Sfp PPTase inh
Cc1ccc(CNC(=O)C(C)n2c(=O)cc(-c3ccccc3)c3c(C)nn(C)c32)cc1 (stereo unspecified)	-14.1%	/	24.3%	-2.0%[59 µM]	-14.7%	/
COc1ccc(N2C(=O)CC(Sc3nnnn3-c3ccc(F)cc3)C2=O)cc1 (stereo unspecified)	-21.7%	?	72.8%	?	-9.1%	15.8µM*
CCC(C)NCCOc1ccccc1C (stereo unspecified)	50.1µM*	-5.4%	?	2.82µM*	3.16µM*	56.2µM*
COc1cc(-c2nnc(NC(=O)CS(=O)(=O)c3ccc(F)cc3)o2)cc(OC)c1OC	56.2µM*	-4.5%	19.5%	-5.1%	39.8µM*	/
Cc1ccc(OCC(=O)NNC(=O)c2cc(S(=O)(=O)N(C)C)ccc2N2CCCC2)cc1	/	2.9%	/	/	/	/
CCC(C)C(NC(=O)c1ccccc1)C(=O)N1CCN(C(=O)c2ccccc2)CC1 (stereo unspecified)	/	3.5%	/	/	/	/
COc1cc(C(=S)N2CCOCC2)ccc1OC(=O)c1cc(OC)c(OC)c(OC)c1	-28.5%	?	-16.3%	14.1µM*	-32.2%	50.1µM*
CSc1ccc(S(=O)(=O)Nc2ccc(S(=O)(=O)Nc3ccc(C)cc3)cc2)cc1	-31.0%	-8.7%	-0.3%	-32.6%[59 µM]	?	15.3%
COC(=O)c1cccc(Cn2c(Cl)c(/C=N/Nc3ccccc3C)sc2=O)c1	35.5µM*	-4.0%	-13.3%	10µM*	?	56.2µM*
Cc1ccc(NC(=S)NC(=O)c2ccc(Br)o2)c(C)c1	-29.5%	-3.1%	10.7%	?	-9.1%	25.0%
O=C1CC(c2ccccc2)CC(O)=C1C=NCCN1CCN(Cc2ccccc2)CC1 (stereo unspecified)	-1.0%	7.6%	31.4%	/	-11.2%	4.2%
COc1ccc(C(=O)/C=C/C(=O)N(CC(=O)NC2CCCCC2)Cc2ccccc2OC)c(O)c1	-28.7%	?	26.2%	17.8µM*	-14.2%[57.1 µM]	3.16µM*
COc1ccc(C(=O)Nc2ccccc2C(=O)N2CCCCCC2)cc1OC	1.5%	-7.8%	13.7%	10.6%	-9.7%	7.4%
CCOc1ccc(CCNC(=O)c2cc3cccc4c3n2CCS4)cc1	-0.7%	/	23.4%	-1.9%[59 µM]	9.0%	/
O=C(NC(=S)NCCC1=CCCCC1)c1cccnc1	-25.5%	-21.4%	25.6%	?	-21.5%	-11.1%
COc1ccc(-n2c(=O)c(-c3ccc(Cl)cc3)nc3cnc(N(C)C)nc32)cc1	/	/	/	-17.3%[0.501 µM]	/	-0.8%
O=C(NNc1ccccc1[N+](=O)[O-])Nc1ccc(F)cc1	-32.7%	-23.1%	7.3%	3.55µM*	-16.7%	-4.9%
Cc1ccc(C2=NOC(C)(c3nnc(-c4ccc(Cl)cc4)o3)C2)cc1 (stereo unspecified)	16.1%	-5.5%	50.3%	4.5%[59 µM]	18.1%	-7.4%
Cc1cc(N(C)Cc2ccccc2)n2nc(-c3ccc(C(C)(C)C)cc3)nc2n1	-10.2%	/	16.9%	-28.4%[59 µM]	-16.0%	/
Cc1ccc(Cc2nc3ccccc3nc2SCC(=O)NCc2ccccc2Cl)cc1	-16.5%	/	30.3%[57 µM]	5.9%[59 µM]	-6.5%	/

High-throughput results as filed in PubChem.
